# Most compounds without a hit are left out; they make up all but 1.3% or so of the library.
# pAkt inh = HTS Assay for Inhibitors of Akt Phophorylation: Primary Screen. actives 0.32% (n = 360,000). Neuro2A IGF-stimulated pAkt S473 HTRF, 20 min; hits give low values. activity change, % for hits at 50 µM. AID 651550, 2012; in the data active = activity change below about -80%; inconclusive = mostly about -51% to -80%
#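 Neuro2A cells (4,500/well, DMEM with 0.5% FBS) were treated with compound at a single 50 µM final concentration, stimulated with 6 nM IGF for 20 min at 37 °C, and lysed. Phospho-Akt Ser473 was read by HTRF as 665/615 ratio ×10^4.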
# CCT chaperon mod = High-Throughput Screening for Modulators of Cytosolic Chaperonin Activity; purified chaperonin ATPase assay, HTRF ADP detection, 30 min; activity change, % (no concentration beside the values), hits read low; actives 0.3% (n = 360,000); AID 651819, 2012; in the data active = activity change below about -30%
#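 We incubate TRiC, 40 or 20 nM final, with library compounds at 76 uM and 10 uM ATP for 30 min at 37 °C. ADP formed is detected with Transcreener HTRF reagents after 30 min at room temperature.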
# Six1-Eya2 inh = qHTS Assay for Inhibitors of the Six1/Eya2 Interaction; Homeobox protein SIX1 (Homo sapiens) + Protein phosphatase EYA2 (Homo sapiens), …; AlphaScreen GST-Six1/His-Eya2 binding, biochemical; hits give low values; activity change, % (test concentration not listed); actives 0.56% (n = 360,000)
#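 AlphaScreen luminescence read after one hour at 37 °C in darkness. Pin-transferred compounds met GST-Six1 and His-Eya2 protein (5X stock 250 nM/500 nM) plus glutathione donor and Ni-chelate acceptor beads (5X, 50 ug/mL).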
# CtBP-E1A blk = qHTS Assay for Inhibitors of the CtBP/E1A Interaction; CtBP / adenovirus E1A interaction (AlphaScreen); AlphaScreen GST-E1A/His-CtBP binding, 1536-well; hits give low values; activity change, % (test concentration not listed); actives 0.49% (n = 340,000); AID 651724, 2012
#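 Steps: dispense buffer (Tris pH 8.0, NaCl 300 mM, TCEP 1 mM, BSA, Tween 20); add 5X protein mix (GST-E1A, His-CtBP, 125 nM each); pin 23 nL compound; 2 h at 37 °C, dark; add 5X beads (50 ug/mL); 1 h; read.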
# Numbers without * were called inactive; i = inactive; ? = inconclusive; · = not tested or not shown; ! = not confirmed by another sample. Rule as the data show it, unless noted: active = activity change below about -65%; inconclusive = mostly about -30% to -63%; inactive = weaker than that. % is scaled to controls: 0 for no effect and ±100 for the full control effect.
SMILES,pAkt inh,CCT chaperon mod,Six1-Eya2 inh,CtBP-E1A blk
CCCCCNC(=O)CCn1c(=O)oc2ccccc21,i,-1,5,7
O=C(NCC(c1ccco1)N1CCCC1)c1cc(S(=O)(=O)N2CCCCC2)ccc1Cl (stereo not given),i,-40*,1,·
O/N=C1\CCc2cc(Cl)ccc21,-102%*,0,0,1
Cn1c(SCc2cccc([N+](=O)[O-])c2)nc2ccccc2c1=O,i,-39*,-4,-2
N#CCCn1c(C2CCCCC2)nc2ccccc21,-122%*,-10,-21,7
Cc1ccc(S(=O)(=O)N2[C@@H](c3cccc(Cl)c3)C(C(=O)O)=CC[C@H]2c2cccs2)cc1,i,-1,1,·
Cn1c(SCC(=O)Nc2ccc(N3CCOCC3)cc2)nnc1-c1ccccc1F,i,-1,5,15
C[C@H]1CN([C@@H](C)CO)C(=O)CCCn2cc(nn2)CO[C@@H]1CN(C)C(=O)Nc1ccc(-c2cccs2)cc1,i,0,10,-22
CC(NC(=O)CN(c1cccc(C(F)(F)F)c1)S(C)(=O)=O)c1ccccc1 (stereo not given),i,-1,6,0
Cc1nn(CC(=O)N2CCC(C(N)=O)CC2)c(=O)c2nn(-c3ccccc3)c(C)c12,i,1,-2,-5
C=CCn1c2ccccc2c2nnc(SCC(=O)OCN3C(=O)c4ccccc4C3=O)nc21,i,3,11,-4
Cc1ccc(NC(=S)c2nc3ccccc3[nH]2)c(C)c1,i,1,-72*,?
N#Cc1c(N)nc(SC2CCCCC2=O)c(C#N)c1-c1ccco1 (stereo not given),i,-3,-66*,?
O=C(C[n+]1ccccc1)N/N=C/c1cc(Br)ccc1F,i,-3,-12,11
Cc1ccc(C(=O)N/N=C/c2ccc(-c3ccccc3[N+](=O)[O-])o2)cn1,i,-2,-69*,?
CC1(C(=O)NS(=O)(=O)C2CC2)CCN(C(=O)c2ccccc2F)C1 (stereo not given),i,0,8,4
O=C(Cc1cccc(NC(=O)C2CCN(C(=O)C3CCCCC3)CC2)c1)Nc1cccc(C(=O)N2CCCCC2)c1,i,-1,0,-1
O=C(Nc1cccc(S(=O)(=O)N2CCCCC2)c1)c1cc2ccccc2o1,i,2,-20,-14
CC(NNC(=S)N1CCN(c2ccccn2)CC1)c1nccc2ccccc12 (stereo not given),i,1,-92*,3
CCOC(=O)c1ccc(N2C(=O)C3CC=CCC3C2=O)cc1 (stereo not given),i,-46*,2,4
O=c1c2ccccc2nc(/C=C/c2cccnc2)n1Cc1ccccc1,i,1,-71*,1
Cc1nc2ccccn2c1C(=O)NNC(=O)Nc1cccc(C(F)(F)F)c1,i,-4,-2,-7
COc1cccc(Nc2nc(-c3sc(N)nc3C)cs2)c1,i,2,?,-72*
C/C(=N\Nc1nnc(C)c(=O)[nH]1)C(=O)O,i,-3,-89*,-87*
CC1CCCN(Cc2cnc(Cl)s2)C1 (stereo not given),-108%*,1,11,1
SMILES,pAkt inh,CCT chaperon mod,Six1-Eya2 inh,CtBP-E1A blk
CCOC(=O)CCc1c(C)nc2c(c(C)nn2-c2ccccc2)c1C,i,-1,3,3
Cc1cccnc1NC(=O)c1ccc(OCc2c(C)noc2C)cc1,i,2,1,6
CN1CCN(C2=C(NS(=O)(=O)c3cccs3)C(=O)c3ccccc3C2=O)CC1,i,0,-13,-23
COc1cc(OC)c2c(-c3ccccc3)cc(=O)oc2c1C(CCN1CCCC(C)C1)c1ccc(N(C)C)cc1 (stereo not given),i,1,-67*,·
COc1ccccc1-n1cnnc1SCC(=O)NC1CCCCC1,i,-1,5,8
CCC(=O)Nc1cccc(-c2cn3ccsc3n2)c1,-105%*,0,-10,-1
COc1ccc(C(OC(=O)c2ccco2)C(=O)NC(C)(C)C)cc1OC (stereo not given),i,-1,3,·
Cc1ccc2nc(N3CCC(C(=O)NC4CCCCC4)CC3)sc2c1,i,-2,2,2
COC(=O)c1ccccc1S(=O)(=O)N1CCC(C(=O)NC2CCCCC2)CC1,i,0,4,6
CC(=O)Nc1cccc(NC(=O)CSc2nn3c(=O)c(C)nnc3s2)c1,i,-1,-73*,-88*
CCc1ccc(NC(=O)C2CCCN(S(=O)(=O)c3cnc[nH]3)C2)cc1 (stereo not given),·,-74*,17,·
COc1cc(/C=N/NC(=O)c2sc(N)c(C#N)c2C)cc(Br)c1O,i,-5,-67*,-77*
CCCc1cc(=O)oc2cc(C)cc(OCC(=O)NC(Cc3ccc(Cl)cc3)C(=O)O)c12 (stereo not given),i,1,-10,-3
O=C1C(=O)c2cccnc2-c2ncccc21,i,-1,-83*,-80*
Cc1onc(-c2ccccc2)c1C(=O)NC(=S)NNC(=O)c1ccccc1O,i,1,-85*,7
CCN(CC(=O)Nc1ccccc1C(F)(F)F)C(=O)C1CC(=O)N(Cc2ccccc2)C1 (stereo not given),i,-3,-86*,-2
O=C(COC(=O)Cc1ccccc1F)Nc1ccc(Cl)cn1,i,-33*,-1,1
Cc1c(N=Nc2ccc(O)cc2)c(=O)n(-c2ccccc2)n1C,i,-6,-24,-7
CCn1c(SCC(=O)NCCOC)nc2sc3c(c2c1=O)CCCC3,-80%*,-20,-1,-2
Cc1ccc(-c2c(C(=O)N/N=C/c3c[nH]c4ccccc34)nnn2-c2nonc2N)cc1,·,-74*,-16,·
CSc1nc(-c2ccc(Cl)cc2)nn1S(=O)(=O)c1ccc(Cl)cc1,i,0,4,5
Cc1cc(C)c(NC(=O)CN2CCN(c3ccccn3)CC2)c(C)c1,i,2,8,-6
C1=C(c2ccccc2)Nc2nnnn2C1c1cccs1 (stereo not given),-111%*,0,15,-1
O=C(CNC(=O)C(c1ccccc1)c1ccccc1)N/N=C/c1ccc(O)cc1O,i,-1,?,-18
COc1cc(NC(=O)c2csc(-c3ccncc3)n2)cc(C(=O)Nc2cccc(C(F)(F)F)c2)c1,i,-35*!,4,3
SMILES,pAkt inh,CCT chaperon mod,Six1-Eya2 inh,CtBP-E1A blk
Cn1c(SCC(=O)Nc2ccc3cn[nH]c3c2)nnc1-c1cnccn1,-97%*,-3,-4,3
CN(CC(=O)O)Cc1nc2ccccc2[nH]1,i,0,-76*,?
Nc1nn2c(C(F)(F)F)cc(=O)[nH]c2c1N=Nc1cccc(F)c1,i,1,-17,-6
COc1ccc(N2CCN(CC(=O)Nc3ccccc3C(=O)NCc3ccccc3)CC2)cc1,i,2,?,-22
COc1ccc(CNC(=O)c2cc(S(=O)(=O)N3CCCCC3)ccc2Cl)cc1OC,i,-2,19,-1
Cc1ccc(NC(=O)Cn2c(=O)n(CCCCC(=O)NCc3ccco3)c(=O)c3ccccc32)cc1,-113%*,-1,0,-5

# High-throughput results: PubChem, National Center for Advancing Translational Sciences (NCATS)
